PubChem BioAssay AID504660 (National Center for Advancing Translational Sciences (NCATS), 2011)
Values joined by “and” are separate entries in the source; they are usually repeats but may differ in a detail not shown here. Identical values can stand only once. The campaign covered roughly 360,000 compounds. About 3,700 (1%) were called active. Shown is part of a subset that was picked to be rich in actives. Unmarked numbers belong to inactive results. No stated cut-off is given here; in the data, active means activation above about 30%; inactive means the rest.

molecular target: D(1A) dopamine receptor (Homo sapiens) (UniProt P21728); test: Allosteric Agonists of the Human D1 Dopamine Receptor: qHTS; conditions: HEK293 T-REx D1 cells, calcium flux, agonist mode; at 2 µM; stronger effect = higher value; further: 0% is about no effect
Sequence (P21728 whole entry, looked up): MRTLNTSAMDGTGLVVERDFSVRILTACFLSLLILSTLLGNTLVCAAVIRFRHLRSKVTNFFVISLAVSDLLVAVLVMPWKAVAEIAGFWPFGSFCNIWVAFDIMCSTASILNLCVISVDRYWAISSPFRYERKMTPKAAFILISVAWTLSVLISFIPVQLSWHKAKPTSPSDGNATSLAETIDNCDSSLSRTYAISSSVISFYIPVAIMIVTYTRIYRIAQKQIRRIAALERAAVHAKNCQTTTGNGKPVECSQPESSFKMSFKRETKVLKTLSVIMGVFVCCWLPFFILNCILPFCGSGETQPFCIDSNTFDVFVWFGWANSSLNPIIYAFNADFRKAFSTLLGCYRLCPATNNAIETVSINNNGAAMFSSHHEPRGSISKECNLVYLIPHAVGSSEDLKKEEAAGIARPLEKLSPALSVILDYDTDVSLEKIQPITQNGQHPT
Outline: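 Agonism was scored from calcium flux recorded over 180 s (1 read/s) after pintool compound addition, following a 10-cycle baseline. Cells were inducible force-coupled HEK293 TREx D1, plated overnight at 30 C and loaded with no-wash calcium dye.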

Compared with CC1CCCN(Cc2c(O)ccc3c(=O)c(Oc4ccc(C(C)(C)C)cc4)c(C(F)(F)F)oc23)C1 (centres undefined), Cc1ccc(NC(=O)c2cn3c4c(ccc(Cl)c4c2=O)OC(C)C3)cc1C (centres undefined) is higher in activation: -1.8% for the first, 2.01% for the second.

Compared with COCCCNCCOCCOc1ccc(Cl)cc1Br, Cc1ccc(C(C)(C)C)c(OCCCCN2CCCC2)c1 is lower in activation: 13.2% for the first, 8.62% for the second.

Compared with CCOc1ccc(NC(=O)c2c(NC(=O)Cc3ccccc3)sc3c2CCC(C)C3)cc1 (centres undefined), COc1ccc(NC(=O)c2ccco2)cc1NC(=O)COc1ccc(C)c(C)c1 is lower in activation: -0.648% for the first, -1.09% for the second.

Compared with COc1ccc(CCNc2nc(-c3ccc(Cl)cc3)cc(C(F)(F)F)n2)cc1OC, FC(F)(F)c1cc(-c2ccco2)nc(NCc2ccc(Cl)cc2)n1 is higher in activation: 7.69% for the first, 7.88% for the second.

Compared with COc1cccc(C(=O)NC2(C(F)(F)F)C(=O)Nc3c2c(=O)[nH]c(=O)n3-c2ccc(C)cc2)c1 (centres undefined), CCOc1cccc(C(=O)Nc2nnc(S(=O)(=O)N(C)c3ccc(C)cc3)s2)c1 is lower in activation: -0.234% for the first, -0.514% for the second.

Compared with Cc1ccc(Cl)cc1N1CCN(C(=O)c2cnc3c(-c4ccc(F)cc4)c(C)nn3c2C)CC1, Cc1ccc2nc(N3CCN(c4cccc(Cl)c4)CC3)c3nnnn3c2c1 is lower in activation: 1.96% for the first, 0.249% for the second.

Going from COCCNC(=O)c1ccc(Cn2c(SCC(=O)NCC3CCCO3)nc3ccc(Br)cc3c2=O)cc1 (centres undefined) to O=C(CNC(=O)c1ccc(Br)o1)NCC1CCCO1 (centres undefined), the activation falls from 2.13% to 0.969%.

Going from CC(=O)c1c(C)n(S(=O)(=O)c2ccc(Cl)cc2)c2ccc(NS(=O)(=O)c3ccc(Cl)cc3)cc12 to CCc1ccc(S(=O)(=O)Nc2cc3c(C(=O)OCc4ccccc4)c(C)oc3c3ccccc23)cc1, the activation rises from 2.47% to 5.87%.

Going from CN(Cc1ccccc1)C(=O)CCS(=O)(=O)c1cc(Br)cc2c1N(C(=O)C1CC1)CC2 to Cc1ccccc1CNC(=O)C1CCCN(S(=O)(=O)N(C)c2ccc(F)cc2)C1 (centres undefined), the activation rises from 0.148% to 2.76%.

Going from COc1ccc(N2CCN(C(=O)[C@@H](NC(=O)c3cc(OC)cc(OC)c3)C(C)C)CC2)cc1 to COc1cc(C(=O)NCc2ccc(-n3cccc3)cc2)cc(OC)c1OC, the activation rises from -0.0979% to 4.24%.

Going from Cc1ccccc1OCCC(=O)OCC(=O)NC(C)c1ccccc1 (centres undefined) to O=C(COC(=O)Cc1ccccc1F)NCCc1ccccc1, the activation rises from 1.35% to 2.43%.

Compared with O=C(CCCCn1c(=O)c2ccccc2n(CC(=O)Nc2cccc(C(F)(F)F)c2)c1=O)NCc1ccc2c(c1)OCO2, Cc1ccccc1NC(=O)Cn1c(=O)n(CC2CCC(C(=O)NCCc3ccccc3)CC2)c(=O)c2ccccc21 (centres undefined) is lower in activation: 4.77% for the first, 0.988% for the second.

Compared with CCCOc1ccc(C(=O)Nc2ccc3oc(-c4cccc(Cl)c4Cl)nc3c2)cc1, CCCC(=O)Nc1ccc2oc(-c3ccc(O)c(Br)c3)nc2c1 is higher in activation: 1.7% for the first, 3.7% for the second.

Compared with Cc1ccc(C)c(N2C(=O)N(Cc3c(F)cccc3Cl)c3ccccc3S2(=O)=O)c1, COc1ccc(Cn2ccc3nc(C)c(C(=O)Nc4ccc(C)c(F)c4)cc3c2=O)cc1 is lower in activation: 5.6% for the first, 2.43% for the second.

Going from CCc1nc2cccnc2n1-c1ccc(CC(=O)Nc2c(C)cccc2C)cc1 to Cc1cccc(OCCSc2nc3ccc(NC(=O)COc4ccccc4C)cc3s2)c1, the activation rises from 1.78% to 14.8%.

First: Cc1ccc(Cn2c(=O)n(Cc3nc(-c4ccccc4)no3)c(=O)c3cc4c(cc32)OCO4)cc1
Second: Cc1ccc(-c2noc(CSc3nnc(-c4ccc(Cl)cc4)n3C)n2)cc1
The activation of the first is higher: -0.256% for the first, -2.32% for the second.

Going from COc1ccccc1Cc1nc2ccccc2nc1SCC(=O)N1CCCc2ccccc21 to Cc1ccc(Cl)cc1NC(=O)CSc1nc2ccccc2nc1Cc1ccccc1, the activation rises from 0.349% to 3.58%.

First: CCCN1CN=C(NS(=O)(=O)c2ccc(NC(C)=O)cc2)NC1
Second: CCOC(=O)c1c(C)oc2ccc(N(C(=O)c3ccncc3)S(=O)(=O)c3ccc(CC)cc3)cc12
The activation of the first is lower: -0.217% for the first, 2.86% for the second.

First: COc1ccc(CC(=O)Nc2nnc3n2CCS3)cc1OC
Second: COc1ccc(Cl)cc1NC(=O)c1sc2nc3c(cc2c1N)CN(C)CC3
The activation of the first is lower: 1.78% for the first, 5% for the second.

Going from Fc1ccccc1Cn1cnc(NC(=S)NCCc2ccccc2)n1 to CCN(CC)c1nn2c(=O)c(C(=O)NCCc3ccccc3)cnc2s1, the activation falls from 1.4% to -0.903%.

First: O=C(Nc1cc(Cl)cc(Cl)c1)c1ccc2c(c1)N(Cc1cccc(Cl)c1)C(=O)c1ccccc1S2=O (centres undefined)
Second: O=C(NCCc1ccc(Cl)cc1)c1ccc2c(c1)N(Cc1ccc(F)cc1)C(=O)CS2
The activation of the first is higher: 6.19% for the first, -1.03% for the second.

First: COc1cc(NC(=O)c2cc([N+](=O)[O-])ccc2Br)ccc1NC(=O)c1ccco1
Second: COc1ccccc1-c1noc(-c2ccc(NCc3ccccc3)c([N+](=O)[O-])c2)n1
The activation of the first is higher: 0.47% for the first, -1.19% for the second.

Compared with CC(C)c1ccccc1OCC(O)CN(CC(O)COc1cccc2ccccc12)C(C)C (centres undefined), CC(C)OCCCn1c(SCC(=O)c2ccccc2)nc2c(sc3ccccc32)c1=O is lower in activation: 6.15% for the first, -1.31% for the second.

Going from Cc1cc(C)cc(OCC(=O)NCc2cc(C)nc3ccccc23)c1 to CCn1c(=O)cc(OCC(=O)Nc2cc(Cl)c(OC)cc2OC)c2ccccc21, the activation rises from -0.104% to 0.964%.

First: Cc1ccc2c(=O)c(C(=O)c3ccc(Cl)cc3)cn(CC(=O)NC3CCCCC3)c2n1
Second: O=C(CCc1cn(Cc2ccc(F)cc2)c2ccccc12)NC1CCCCC1
The activation of the first is lower: 1.93% for the first, 4.91% for the second.

First: CCOc1ccc(CNC(=O)c2ccc3c(c2)nnn3C2CCCC2)cc1
Second: COc1ccc(C(=O)Nc2cccc(C(=O)OCc3cc(=O)n4c5c(sc4n3)CCCC5)c2)cc1
The activation of the first is higher: 1.9% for the first, 0.659% for the second.

Going from CC(=O)c1cccc(NC(=O)CSc2nc3c(c(=O)[nH]2)CCC3)c1 to CC(=O)c1ccc(OCC(O)CN2CCN(S(=O)(=O)c3cccc(Br)c3)CC2)cc1 (centres undefined), the activation falls from 1.96% to 0.785%.

First: CC(C)Cc1cc(C(=O)Nc2cc(Br)ccc2O)no1
Second: CC(=N\NC(=O)c1cc(Br)ccc1O)/C(=N/O)C(=O)Nc1ccccc1
The activation of the first is lower: -1.17% for the first, 5.39% for the second.

Compared with CCc1nnc(SCc2nc(-c3cccc(C)c3)oc2C)c2cc3sc(C)cc3n12, CCCCCCn1nnc2sc(-c3ccccc3)cc2c1=O is higher in activation: 1.16% for the first, 2.52% for the second.

First: CC(C)c1ccc(OCC(O)CN2CCN(c3ccccn3)CC2)cc1 (centres undefined)
Second: COc1ccccc1Cn1c(CO)nc2ccccc21
The activation of the first is lower: 2.28% for the first, 2.48% for the second.

First: COc1ccc(NC(=O)CSC2=Nc3ccccc3C3=NC(CC(=O)NCc4ccccc4OC)C(=O)N23)cc1Cl (centres undefined)
Second: Cc1c(NC(=O)c2cc(=O)c3ccccc3o2)c(=O)n(-c2ccccc2)n1C
The activation of the first is higher: 4.46% for the first, -0.0323% for the second.

First: C=C(Br)Cn1c(CCCC)nc2ccccc21
Second: CCCn1c2ccccc2c2cnn(CC(=O)NCCCOC(C)C)c(=O)c21
The activation of the first is higher: 2.85% for the first, -0.0904% for the second.

First: Cc1ccc(Nc2nc(CSc3nnnn3-c3ccccc3)cc(=O)[nH]2)cc1
Second: Oc1ccc(-c2nc3ccc(Cl)cn3c2Nc2ccc3c(c2)OCO3)cc1
The activation of the first is lower: 0.0289% for the first, 2.27% for the second.

Going from CCc1ccccc1N1C(=O)CN(S(=O)(=O)CC)CC1(C)C(=O)NC1CCCCC1 (centres undefined) to COC(=O)c1c(NC(C)=O)sc(C(=O)Nc2ccccc2OC)c1C, the activation rises from 0.155% to 2.77%.

Going from COc1cc(C(=S)NCc2ccccc2)cc(Br)c1O to C/C(=N\NC(N)=S)c1ccncc1, the activation falls from 1.7% to 0.713%.

For CC(C)(C)NCCCOc1ccc(Cl)cc1C(C)(C)C, the activation was 59.2% (active).
COc1ccc(CNc2nc(-c3ccc(Cl)cc3)cc(C(F)(F)F)n2)cc1 was tested, and the activation was 41.5% (active).
In the case of OC(CNCC1CCCO1)Cn1c2ccc(Br)cc2c2cc(Br)ccc21 (centres undefined), the activation is reported as 38.5% (active).
With c1ccc2c(c1)C(=NC1CCCCC1)NC2=NC1CCCCC1 the activation was 30.7% (active).
In the case of COc1cc(OC)cc(C(=O)N[C@H](C(=O)OCC(=O)NC(C)c2ccccc2)C(C)C)c1 (some centres undefined), the activation is reported as 119% (active).
CN1C(=O)c2cccc3c(N)ccc(c23)C1=O was tested, and the activation was 219% (active).
For Cc1nn(C)cc1N1C(=O)c2cccc3c(N)ccc(c23)C1=O, the activation was 244% (active).
In the case of N=c1n(CCc2ccccc2)c2ccccc2n1Cc1ccccc1F, the activation is reported as 100% (active).
CCC(=O)NC(=S)Nc1ccc(NC(=O)c2ccco2)c(Cl)c1 was tested, and the activation was 42.4% (active).
With Cc1cc(C)c(NC(=O)C[N+](C)(C)CC(O)COc2cccc3ccccc23)c(C)c1 (centres undefined) the activation was 62.2% (active).
In the case of CC(C)/C=N/NC(=O)c1cc(Br)ccc1O, the activation is reported as 32.1% (active).
With O=S(=O)(c1ccc(OCC(O)CN2CCN(c3ccccc3Cl)CC2)cc1)N1CCOCC1 (centres undefined) the activation was 105% (active).
With COCc1nc2ccccc2n1Cc1ccccc1Br the activation was 30.7% (active).
In the case of Cc1ccc(-c2noc(CSc3nnnn3-c3ccccc3)n2)cc1, the activation is reported as 45.5% (active).
For COc1cc(C(=O)NCc2ccncc2)cc(Br)c1OCc1ccccc1, the activation was 62.9% (active).
In the case of CCN(CC)c1ccc2cc(C(N)=O)/c(=N\NC(=O)c3ccncc3)oc2c1, the activation is reported as 68.8% (active).
In the case of COc1ccccc1NC(=O)c1sc2nc(C)c(C(=O)Nc3ccc(Cl)cc3)c(-c3ccc(Br)cc3)c2c1N, the activation is reported as 48.4% (active).
With CCCn1c2ccccc2c2cnn(CC(=O)NCCCN3CCCCC3CC)c(=O)c21 (centres undefined) the activation was 2.1% and -0.646%.
For CCCn1c2ccccc2c2cnn(CC(=O)NCC3CCN(Cc4ccc(C)cc4)CC3)c(=O)c21, the activation was 32% (active).
